The text below walks through data of ChEMBL document CHEMBL1961873, “Compounds: GSK PKIS; Assays: Nanosyn kinase panel” (2012).

In general, inhibition refers to the change of the read-out against control, counted positive when it falls.

The target in experiment [1] is Mitogen-activated protein kinase 3 (Homo sapiens) (UniProt P27361). The settings on record: at 1 µM.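 Note: values are mean percent inhibition of MAPK3.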
For experiment [2], the target named is SRSF protein kinase 3 (Homo sapiens) (UniProt Q9UPE1). The settings on record: at 0.1 µM.
Experiment [3] has the same target. Particulars: at 1 µM.
The target in experiment [4] is Mitogen-activated protein kinase 14 (Homo sapiens) (UniProt Q16539). Particulars: at 0.1 µM.
For experiment [5] the target is unchanged. Particulars: at 1 µM.
Experiment [6] has as its target Mitogen-activated protein kinase 11 (Homo sapiens) (UniProt Q15759). The settings on record: at 0.1 µM.
The target is the same in experiment [7]. The settings on record: at 1 µM.
For experiment [8], the target named is T1, Mitogen-activated protein kinase 13 (Homo sapiens) (UniProt O15264).
T1 sequence (whole entry): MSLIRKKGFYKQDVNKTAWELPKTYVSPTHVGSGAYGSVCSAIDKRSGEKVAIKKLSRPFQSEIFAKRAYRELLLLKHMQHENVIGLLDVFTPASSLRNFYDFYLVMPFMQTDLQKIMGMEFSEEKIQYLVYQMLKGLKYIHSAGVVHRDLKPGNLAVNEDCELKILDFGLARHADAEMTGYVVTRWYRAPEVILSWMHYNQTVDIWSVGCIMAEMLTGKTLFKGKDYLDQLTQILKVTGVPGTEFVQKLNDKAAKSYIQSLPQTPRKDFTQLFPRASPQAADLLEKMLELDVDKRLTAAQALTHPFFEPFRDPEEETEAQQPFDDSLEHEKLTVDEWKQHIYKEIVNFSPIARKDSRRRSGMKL
Particulars: at 0.1 µM.

Experiment [9] has as its target T1, Mitogen-activated protein kinase 13 (Homo sapiens). Particulars: at 1 µM.
In experiment [10] the target is T2, Mitogen-activated protein kinase 12 (Homo sapiens) (UniProt P53778).
T2 sequence (whole entry): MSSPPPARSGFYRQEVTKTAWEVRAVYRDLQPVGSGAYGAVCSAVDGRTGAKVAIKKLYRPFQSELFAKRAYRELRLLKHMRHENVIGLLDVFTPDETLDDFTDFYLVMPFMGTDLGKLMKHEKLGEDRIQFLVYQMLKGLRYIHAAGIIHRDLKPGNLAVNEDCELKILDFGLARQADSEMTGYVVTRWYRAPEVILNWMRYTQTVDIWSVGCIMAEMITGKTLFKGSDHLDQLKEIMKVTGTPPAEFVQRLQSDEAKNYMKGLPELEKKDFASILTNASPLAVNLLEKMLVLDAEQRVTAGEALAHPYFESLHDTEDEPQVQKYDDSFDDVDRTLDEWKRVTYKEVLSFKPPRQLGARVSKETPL
Particulars: at 0.1 µM.

In experiment [11] the target is T2, Mitogen-activated protein kinase 12 (Homo sapiens). The settings on record: at 1 µM.
For experiment [12], the target named is SRSF protein kinase 1 (Homo sapiens) (UniProt Q96SB4). Particulars: at 0.1 µM.
Experiment [13] has the same target. Particulars: at 1 µM.
Experiment [14] addresses Phosphatidylinositol 4,5-bisphosphate 3-kinase catalytic subunit alpha isoform (Homo sapiens) (UniProt P42336). Particulars: at 0.1 µM.
Experiment [15] shares this target. Particulars: at 1 µM.
In experiment [16] the target is T3, Phosphatidylinositol 4,5-bisphosphate 3-kinase catalytic subunit delta isoform (Homo sapiens) (UniProt O00329).
T3 sequence (whole entry): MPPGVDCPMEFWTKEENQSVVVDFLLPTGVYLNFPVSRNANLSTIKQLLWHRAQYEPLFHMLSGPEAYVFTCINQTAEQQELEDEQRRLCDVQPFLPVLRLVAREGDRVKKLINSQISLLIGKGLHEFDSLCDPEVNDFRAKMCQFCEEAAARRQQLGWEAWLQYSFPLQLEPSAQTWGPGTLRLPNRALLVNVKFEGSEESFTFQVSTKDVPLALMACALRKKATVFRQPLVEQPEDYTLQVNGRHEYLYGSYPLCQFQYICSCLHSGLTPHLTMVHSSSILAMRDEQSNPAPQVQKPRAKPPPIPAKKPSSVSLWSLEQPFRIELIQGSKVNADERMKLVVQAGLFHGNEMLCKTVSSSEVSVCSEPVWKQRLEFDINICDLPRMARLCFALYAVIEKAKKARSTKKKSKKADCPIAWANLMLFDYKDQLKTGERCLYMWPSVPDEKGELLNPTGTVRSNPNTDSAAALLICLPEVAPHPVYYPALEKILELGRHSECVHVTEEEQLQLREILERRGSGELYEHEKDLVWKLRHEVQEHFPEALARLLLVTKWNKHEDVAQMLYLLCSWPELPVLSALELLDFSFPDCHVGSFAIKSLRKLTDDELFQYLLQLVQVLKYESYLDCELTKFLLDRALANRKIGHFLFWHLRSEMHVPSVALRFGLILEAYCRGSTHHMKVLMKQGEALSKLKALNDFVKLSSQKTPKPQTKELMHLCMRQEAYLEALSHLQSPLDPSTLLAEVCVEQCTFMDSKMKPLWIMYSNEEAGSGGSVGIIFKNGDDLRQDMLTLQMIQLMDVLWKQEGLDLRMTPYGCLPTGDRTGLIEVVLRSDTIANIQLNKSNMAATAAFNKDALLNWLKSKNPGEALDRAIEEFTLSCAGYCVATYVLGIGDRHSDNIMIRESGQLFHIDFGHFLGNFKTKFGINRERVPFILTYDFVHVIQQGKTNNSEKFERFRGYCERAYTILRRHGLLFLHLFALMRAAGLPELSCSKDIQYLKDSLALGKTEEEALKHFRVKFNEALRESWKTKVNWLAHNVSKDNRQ
Particulars: at 0.1 µM.

Experiment [17] concerns the target T3, Phosphatidylinositol 4,5-bisphosphate 3-kinase catalytic subunit delta isoform (Homo sapiens). The settings on record: at 1 µM.
The target of experiment [18] is Phosphatidylinositol 4-kinase beta (Homo sapiens) (UniProt Q9UBF8). Particulars: at 0.1 µM.
Experiment [19] shares this target. The settings on record: at 1 µM.
For experiment [20], the target named is Sphingosine kinase 1 (Homo sapiens) (UniProt Q9NYA1). Particulars: at 0.1 µM.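 Note: mean percent inhibition of SPHK1 activity, measured within the GSK PKIS screening panel.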
Chain of Sphingosine kinase 1 (Homo sapiens) (Q9NYA1 whole entry): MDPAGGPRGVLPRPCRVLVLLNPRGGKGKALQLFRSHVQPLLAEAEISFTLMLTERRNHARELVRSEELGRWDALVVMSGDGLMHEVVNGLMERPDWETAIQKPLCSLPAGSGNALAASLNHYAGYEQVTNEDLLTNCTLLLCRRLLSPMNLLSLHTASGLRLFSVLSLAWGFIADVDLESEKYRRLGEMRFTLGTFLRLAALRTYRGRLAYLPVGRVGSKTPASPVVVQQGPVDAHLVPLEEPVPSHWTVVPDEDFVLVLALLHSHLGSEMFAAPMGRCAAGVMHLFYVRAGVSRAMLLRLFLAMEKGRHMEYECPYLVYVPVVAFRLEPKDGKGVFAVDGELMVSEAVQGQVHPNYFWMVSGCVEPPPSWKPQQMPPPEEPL

Chain of Phosphatidylinositol 4,5-bisphosphate 3-kinase catalytic subunit alpha isoform (Homo sapiens) (P42336 whole entry, canonical isoform): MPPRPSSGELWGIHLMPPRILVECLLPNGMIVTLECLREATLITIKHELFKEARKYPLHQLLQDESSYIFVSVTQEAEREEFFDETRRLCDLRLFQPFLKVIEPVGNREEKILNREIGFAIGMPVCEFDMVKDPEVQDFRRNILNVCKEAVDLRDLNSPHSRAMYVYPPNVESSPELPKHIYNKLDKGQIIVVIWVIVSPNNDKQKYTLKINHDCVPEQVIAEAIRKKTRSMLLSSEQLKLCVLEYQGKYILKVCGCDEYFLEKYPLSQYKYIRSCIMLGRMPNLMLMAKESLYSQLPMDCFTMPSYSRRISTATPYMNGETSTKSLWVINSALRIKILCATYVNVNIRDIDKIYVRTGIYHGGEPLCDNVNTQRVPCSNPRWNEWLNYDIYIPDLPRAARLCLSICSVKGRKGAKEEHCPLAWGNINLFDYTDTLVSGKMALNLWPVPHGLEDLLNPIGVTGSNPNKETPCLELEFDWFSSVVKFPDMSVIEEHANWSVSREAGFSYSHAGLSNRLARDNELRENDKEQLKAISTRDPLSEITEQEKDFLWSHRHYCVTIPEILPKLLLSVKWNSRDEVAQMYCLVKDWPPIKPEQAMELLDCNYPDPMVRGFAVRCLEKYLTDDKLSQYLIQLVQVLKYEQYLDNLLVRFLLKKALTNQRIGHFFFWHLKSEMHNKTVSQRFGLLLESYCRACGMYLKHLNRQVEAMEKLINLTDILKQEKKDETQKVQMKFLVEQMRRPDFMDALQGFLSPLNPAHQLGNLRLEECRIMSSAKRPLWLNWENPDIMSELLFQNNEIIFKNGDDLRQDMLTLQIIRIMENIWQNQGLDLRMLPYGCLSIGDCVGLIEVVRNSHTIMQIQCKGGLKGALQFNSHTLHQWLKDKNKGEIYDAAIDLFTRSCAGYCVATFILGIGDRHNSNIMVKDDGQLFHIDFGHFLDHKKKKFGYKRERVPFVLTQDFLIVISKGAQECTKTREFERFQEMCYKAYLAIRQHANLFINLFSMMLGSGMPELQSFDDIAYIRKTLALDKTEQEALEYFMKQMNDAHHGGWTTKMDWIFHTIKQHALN
Chain of Mitogen-activated protein kinase 3 (Homo sapiens) (P27361 whole entry): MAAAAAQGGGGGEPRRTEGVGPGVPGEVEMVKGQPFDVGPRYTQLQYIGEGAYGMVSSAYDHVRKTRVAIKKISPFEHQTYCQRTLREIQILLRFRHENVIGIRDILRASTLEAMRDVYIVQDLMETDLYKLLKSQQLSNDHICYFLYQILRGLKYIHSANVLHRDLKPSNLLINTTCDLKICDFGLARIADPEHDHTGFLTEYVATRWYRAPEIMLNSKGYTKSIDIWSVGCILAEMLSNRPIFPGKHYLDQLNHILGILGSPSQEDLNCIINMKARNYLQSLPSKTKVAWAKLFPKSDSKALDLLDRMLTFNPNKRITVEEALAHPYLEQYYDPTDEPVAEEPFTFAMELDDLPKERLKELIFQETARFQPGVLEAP
Chain of Mitogen-activated protein kinase 11 (Homo sapiens) (Q15759 whole entry): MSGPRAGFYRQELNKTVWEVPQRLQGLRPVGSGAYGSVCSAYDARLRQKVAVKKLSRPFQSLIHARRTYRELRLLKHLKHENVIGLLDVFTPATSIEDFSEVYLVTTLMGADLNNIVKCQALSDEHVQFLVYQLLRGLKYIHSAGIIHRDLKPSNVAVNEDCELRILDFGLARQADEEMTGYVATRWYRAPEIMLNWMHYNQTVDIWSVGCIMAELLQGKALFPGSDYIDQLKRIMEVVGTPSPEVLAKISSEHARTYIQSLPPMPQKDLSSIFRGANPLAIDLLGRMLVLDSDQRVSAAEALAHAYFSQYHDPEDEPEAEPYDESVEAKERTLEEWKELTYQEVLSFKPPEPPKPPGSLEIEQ
Chain of Phosphatidylinositol 4-kinase beta (Homo sapiens) (Q9UBF8 2-816 limits assumed): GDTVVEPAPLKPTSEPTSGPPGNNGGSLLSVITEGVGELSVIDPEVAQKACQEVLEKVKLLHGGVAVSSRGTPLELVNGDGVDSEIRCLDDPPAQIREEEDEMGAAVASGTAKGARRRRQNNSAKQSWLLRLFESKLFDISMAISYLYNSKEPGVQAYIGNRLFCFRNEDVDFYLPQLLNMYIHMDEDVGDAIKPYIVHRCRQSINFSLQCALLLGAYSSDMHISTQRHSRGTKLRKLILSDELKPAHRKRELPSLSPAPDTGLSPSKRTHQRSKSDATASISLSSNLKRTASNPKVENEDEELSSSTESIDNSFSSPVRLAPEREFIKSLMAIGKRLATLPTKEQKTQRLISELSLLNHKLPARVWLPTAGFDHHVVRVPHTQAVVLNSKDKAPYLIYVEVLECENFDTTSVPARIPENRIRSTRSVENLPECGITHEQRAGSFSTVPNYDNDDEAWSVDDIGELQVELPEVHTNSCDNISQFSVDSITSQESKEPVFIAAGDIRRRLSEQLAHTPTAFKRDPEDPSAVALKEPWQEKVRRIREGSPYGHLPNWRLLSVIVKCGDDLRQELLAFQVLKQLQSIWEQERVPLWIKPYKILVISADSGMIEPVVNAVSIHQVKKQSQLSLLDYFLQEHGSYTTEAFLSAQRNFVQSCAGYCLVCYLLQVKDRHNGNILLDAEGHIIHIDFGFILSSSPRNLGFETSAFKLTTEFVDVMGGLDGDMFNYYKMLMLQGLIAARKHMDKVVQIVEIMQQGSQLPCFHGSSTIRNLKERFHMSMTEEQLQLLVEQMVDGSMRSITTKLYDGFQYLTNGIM
Chain of SRSF protein kinase 3 (Homo sapiens) (Q9UPE1 whole entry): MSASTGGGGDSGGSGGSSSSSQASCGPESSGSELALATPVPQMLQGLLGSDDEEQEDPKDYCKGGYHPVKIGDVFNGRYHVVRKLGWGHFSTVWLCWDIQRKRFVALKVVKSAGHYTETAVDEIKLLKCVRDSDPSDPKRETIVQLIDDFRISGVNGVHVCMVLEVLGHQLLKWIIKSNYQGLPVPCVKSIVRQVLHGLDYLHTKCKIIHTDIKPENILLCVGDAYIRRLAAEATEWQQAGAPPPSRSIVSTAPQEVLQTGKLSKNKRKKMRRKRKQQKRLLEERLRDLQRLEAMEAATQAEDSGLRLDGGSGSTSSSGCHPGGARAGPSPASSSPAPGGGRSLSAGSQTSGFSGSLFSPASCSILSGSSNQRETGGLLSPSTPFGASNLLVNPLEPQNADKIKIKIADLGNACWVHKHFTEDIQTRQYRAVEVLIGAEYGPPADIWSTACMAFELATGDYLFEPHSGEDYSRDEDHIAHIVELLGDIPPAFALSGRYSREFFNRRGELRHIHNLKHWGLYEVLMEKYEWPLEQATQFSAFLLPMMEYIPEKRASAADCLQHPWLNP
Chain of SRSF protein kinase 1 (Homo sapiens) (Q96SB4 whole entry): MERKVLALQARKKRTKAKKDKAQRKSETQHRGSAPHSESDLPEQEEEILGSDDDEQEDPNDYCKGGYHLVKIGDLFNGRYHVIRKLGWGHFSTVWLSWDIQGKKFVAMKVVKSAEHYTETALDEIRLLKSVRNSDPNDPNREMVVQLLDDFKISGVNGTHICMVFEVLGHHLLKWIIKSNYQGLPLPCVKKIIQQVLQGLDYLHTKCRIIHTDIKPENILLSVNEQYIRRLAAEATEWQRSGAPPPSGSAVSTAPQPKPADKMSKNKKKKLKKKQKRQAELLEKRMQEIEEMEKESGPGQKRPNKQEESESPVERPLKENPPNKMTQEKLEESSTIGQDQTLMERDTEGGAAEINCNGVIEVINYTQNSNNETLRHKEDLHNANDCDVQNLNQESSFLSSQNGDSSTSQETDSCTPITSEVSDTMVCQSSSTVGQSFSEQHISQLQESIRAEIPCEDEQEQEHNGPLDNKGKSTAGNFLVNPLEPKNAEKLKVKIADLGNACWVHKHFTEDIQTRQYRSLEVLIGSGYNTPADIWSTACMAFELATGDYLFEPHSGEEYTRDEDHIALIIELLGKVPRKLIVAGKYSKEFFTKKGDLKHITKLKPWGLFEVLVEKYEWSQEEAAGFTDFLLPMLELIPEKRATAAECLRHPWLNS
Chain of Mitogen-activated protein kinase 14 (Homo sapiens) (Q16539 whole entry): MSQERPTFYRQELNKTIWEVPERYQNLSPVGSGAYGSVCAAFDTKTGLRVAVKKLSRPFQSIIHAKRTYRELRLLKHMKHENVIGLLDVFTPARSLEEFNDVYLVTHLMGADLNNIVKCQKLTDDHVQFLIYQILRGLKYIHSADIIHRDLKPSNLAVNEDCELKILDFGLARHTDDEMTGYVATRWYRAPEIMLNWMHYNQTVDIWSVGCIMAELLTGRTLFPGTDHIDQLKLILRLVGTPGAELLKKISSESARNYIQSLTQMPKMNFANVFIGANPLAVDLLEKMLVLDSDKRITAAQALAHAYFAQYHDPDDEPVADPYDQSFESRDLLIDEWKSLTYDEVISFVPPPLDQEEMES

`Cc1cccc(-c2n[nH]cc2-c2ccc3ncccc3n2)n1`: the inhibition in [1] was 0.82%; in [2], -1.48%; in experiment [3] it was -0.43%; in [4], 2.51%; in [5], 12%; in [6], -0.93%. Further, the inhibition is 0.8% in experiment [7]; 1.23% in experiment [8]; -0.48% in [9]; 0.84% in experiment [10]; 0.57% in experiment [11]; -1.35% in experiment [12]. Besides, the inhibition in experiment [13] was -1.16%; in experiment [14], -0.95%; in [15] it was 1.78%; in [16], -0.15%; in experiment [17] it was 0.53%; in experiment [18] it was 1.57%. Further, the inhibition is 4.48% in experiment [19] and -2.56% in experiment [20].
With `CCn1c(-c2nonc2N)nc2cncc(C(=O)N3CCNCC3)c21`, the inhibition in experiment [1] was 7.02%; in [2], 0.64%; in experiment [3], -1.54%; in experiment [4] it was 14.5%; in experiment [5] it was 20.5%; in experiment [6], 5.86%. The inhibition in [7] was 5.3%; in experiment [8] it was 6.15%; in [9], 7.35%; in experiment [10] it was 3.73%; in experiment [11], 5.97%; in experiment [12] it was -1.32%. For the same compound, the inhibition in [13] was -1.85%; in [14], 5.78%; in experiment [15], 5.67%; in experiment [16], 1.16%; in [17], 2.58%; in experiment [18], -4.56%. Also, the inhibition in experiment [20] is -1.49%.
As to `O=C1NC(=O)C(c2cccc(Cl)c2)=C1Nc1ccc(O)c(Cl)c1`, the inhibition in [1] was 2.28%; in experiment [2], -0.01%; in [3] it was 2.47%; in experiment [4], 1.38%; in experiment [5], 8.66%; in [6], 1.96%. In addition, the inhibition in experiment [7] is 4.99%; in experiment [8], 0.26%; in [9], 0.3%; in experiment [10], -0.58%; in experiment [11], 0.35%; in experiment [12], -2.71%. Besides, the inhibition in experiment [13] was -4.83%; in experiment [14], -1.72%; in [15], 5.36%; in [16], 0.8%; in experiment [17], 4.17%; in experiment [18], -4.92%. Moreover, the inhibition in experiment [19] is 1.17%; in experiment [20], 1.58%.
Regarding `CC(C)=Cc1cccc2c1/C(=N/Nc1ccc(S(N)(=O)=O)cc1)C(=O)N2`, the inhibition was 2.62% in experiment [1]; -0.98% in experiment [2]; 3.29% in [3]; 0.04% in experiment [4]; 1.72% in experiment [5]; 0.78% in experiment [6]. Besides, the inhibition was 5.29% in experiment [7]; 0.28% in [8]; 1.32% in experiment [9]; -0.48% in [10]; -0.16% in [11]; 0.13% in [12]. Further, the inhibition in experiment [13] is 2.55%; in experiment [14] it was 0.06%; in [15], 1.06%; in experiment [16] it was 0.23%; in experiment [17] it was 1.67%; in [18] it was 1.78%. Also, the inhibition was found to be 3.22% in experiment [19] and 2.28% in experiment [20].
With `CC(=O)Nc1cccc(C#Cc2cncnc2Nc2ccc(OCc3cccc(F)c3)c(Cl)c2)n1`, the inhibition is 1.62% in experiment [1]; -0.01% in experiment [2]; 3.44% in experiment [3]; -0.35% in [4]; -1.8% in experiment [5]; 0.21% in experiment [6]. The inhibition in experiment [7] is 3.12%; in experiment [8] it was -1.33%; in experiment [9] it was -1.57%; in experiment [10] it was -2.16%; in experiment [11] it was -1.66%; in experiment [12], 1.83%. The inhibition in experiment [13] is 6.55%; in experiment [14] it was 1.06%; in experiment [15] it was -3.01%; in [16], -2.12%; in [17] it was -0.16%; in [18], 2.97%. Besides, the inhibition in experiment [19] is 0.88%; in [20], 0.46%.
